Among the data in PMC7819943, “Rice protein-binding microarrays: a tool to detect cis-acting elements near promoter regions in rice” are binding signal values, retold here.

In all, about 35,000 sequences were measured (“fluorescence intensity (a.u.)”: median about 10,000, highest 2% from about 52,000 on). The sample as a whole holds a higher share of the highest values than the screen did.

This assay addresses T1, OsWOX13 (Oryza sativa, UniProt Q5QMM3 1-267).
T1 sequence: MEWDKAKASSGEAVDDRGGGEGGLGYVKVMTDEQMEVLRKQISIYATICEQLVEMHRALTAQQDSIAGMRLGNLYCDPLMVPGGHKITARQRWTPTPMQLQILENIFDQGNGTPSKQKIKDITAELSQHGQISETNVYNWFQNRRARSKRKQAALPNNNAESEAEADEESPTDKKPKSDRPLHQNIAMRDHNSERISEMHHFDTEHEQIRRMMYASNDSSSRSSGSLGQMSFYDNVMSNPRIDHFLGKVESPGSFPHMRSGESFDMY
Nature of the assay: protein-binding microarray (RPBM); PBS, 2% BSA, 51.3 ng/ul salmon testes DNA, 50 uM zinc acetate, 200 nM TF, 25 C, 1 h; high values mean tight binding. The following applies: protein: recombinant; tags: N-terminal polyhistidine and DsRed monomer fusion (pET32a); label: CyDye5-dUTP incorporated in the synthesized complementary strand; 3' TTTTT single-stranded linker to array surface; dsDNA, one strand shown. The essentials:
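An Axon 4000B scanner gave the binding signal as per-feature fluorescence intensity in arbitrary units. This followed washing of a custom Agilent array that had been incubated for 1 h at 25 °C with 200 nM protein in PBS, 2% BSA, salmon testes DNA and 50 µM zinc acetate. The proteins were transcription factors fused at the N-terminus to polyhistidine and DsRed, expressed in E. coli BL21-CodonPlus and purified on Ni–NTA.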
Consider “ATAAATAACTTTGATATAAATTGTTTGAATAAAACTAATGCGGAGTCACCTAGTGCAG”, for which the binding signal was 14300 fluorescence intensity (a.u.). Under “ATTGATTTAATGAAAATAATTTAATATTATAAATATTACTCGGAGTCACCTAGTGCAG” stands 35700 fluorescence intensity (a.u.); under “CCAAAATAAACAACCAAAATTTCGCCGTGTAACTAACTCTCGGAGTCACCTAGTGCAG”, 3300 fluorescence intensity (a.u.); under “AGCCCGATAATTAGATTGATTATAGACATGACTACATATACGGAGTCACCTAGTGCAG”, 18200 fluorescence intensity (a.u.). Under “GATCAATAATTGAATATATTTTAATAATAAATTTGTCTTGCGGAGTCACCTAGTGCAG” stands 55500 fluorescence intensity (a.u.).

Consider “ATAATTTTGAAATTATTAACATGATATAAATGAGATAGAGCGGAGTCACCTAGTGCAG”, for which the binding signal was 16200 fluorescence intensity (a.u.).

As to “CTCATGATTTACGGCTGCTGGCCGCCGGGCTATTTAACCACGGAGTCACCTAGTGCAG”, the binding signal is 10900 fluorescence intensity (a.u.). With “TAGATTGATCGGACTAACCACCCCATTTTACACCATTTGCCGGAGTCACCTAGTGCAG” the figure was 20900 fluorescence intensity (a.u.). With “CAGTTGATTGGCCGACGTTATGATATGGTAGCTGAATTAGCGGAGTCACCTAGTGCAG” the figure was 44100 fluorescence intensity (a.u.); with “ATATAATTGATAATAAATCAGGGCATGACATGTCACATATCGGAGTCACCTAGTGCAG”, 56400 fluorescence intensity (a.u.). In the case of “AAGAAAATTTAAAACAATTGATTACATACTAAATTAATATCGGAGTCACCTAGTGCAG”, the binding signal was 9840 fluorescence intensity (a.u.). Under “ATACTAATTATACGGTCACACCTATCCGTTGCATGATGCACGGAGTCACCTAGTGCAG” stands 21100 fluorescence intensity (a.u.); under “GATAGATTAATATATGATATATCTTTTCACAAACATACAACGGAGTCACCTAGTGCAG”, 10500 fluorescence intensity (a.u.). With “ATAATGGCATAATTTAAATTTTACAAAATACTTATGACACCGGAGTCACCTAGTGCAG” the figure was 12600 fluorescence intensity (a.u.); with “GTGATTACATTGATAATAATTGATTGAATCAGTTTGTTCTCGGAGTCACCTAGTGCAG”, 62600 fluorescence intensity (a.u.); with “AACACCATACCAAAATCCAAATATACTTATATTTTACTTACGGAGTCACCTAGTGCAG”, 65000 fluorescence intensity (a.u.). On to “ATCTTTAATTTTGATATTTAATTTTAATCATTGGAAAGGGCGGAGTCACCTAGTGCAG”, for which the binding signal was 25000 fluorescence intensity (a.u.). As for “GAATAATTATTACACAATGCTAATTAATTTCACAATATTGCGGAGTCACCTAGTGCAG”, the binding signal was 38800 fluorescence intensity (a.u.).

On to “GTACTTGATAGTTCAGTGATAAGGGGTGTGATTTCAACCCCGGAGTCACCTAGTGCAG”, for which the binding signal is 4490 fluorescence intensity (a.u.). For “GCTGACTGGATAAAATCTGATAAGCGTGAAGATGACCTTTCGGAGTCACCTAGTGCAG”, the binding signal was 21400 fluorescence intensity (a.u.). Under “TTAATTGATTGATTGATTGATTAATCCGTTGTGAATCTAACGGAGTCACCTAGTGCAG” stands 61500 fluorescence intensity (a.u.). With “CTCTTGATTGTATCCTTAGGCACTTTGTATATTCTCGAGTCGGAGTCACCTAGTGCAG” the figure was 31700 fluorescence intensity (a.u.). Under “ACTAGTTAATCACGATTGATGGAAGCGGTTGATTGAATGACGGAGTCACCTAGTGCAG” stands 51400 fluorescence intensity (a.u.); under “CCAAATTTGGTAATTTAGAATTTGAACTAGCGTGAGAAAACGGAGTCACCTAGTGCAG”, 19800 fluorescence intensity (a.u.); under “TTGATTAATTTATTTATAGTTTTGTGAAAGTTTGCGCCGTCGGAGTCACCTAGTGCAG”, 57900 fluorescence intensity (a.u.). Turning to “CTAAACACGTCCTATCATGTCACGTAGATAATATGACACGCGGAGTCACCTAGTGCAG”, the binding signal was 4110 fluorescence intensity (a.u.). For the sequence “TGTGTGTGTTTTAATTAATTAACATTTATATAAATATGAACGGAGTCACCTAGTGCAG”, the binding signal was 14100 fluorescence intensity (a.u.). Consider “GGTATGATAAACTTGACTAATTATACCATTGGATCATTGTCGGAGTCACCTAGTGCAG”, for which the binding signal is 11000 fluorescence intensity (a.u.). With “TTCGCTTTGATGGACGGCTCAGATCGGCTCCTAATCCATCCGGAGTCACCTAGTGCAG” the figure was 3310 fluorescence intensity (a.u.); with “AACACAGGCTGATGAATGATGATTGAATGAACAGAGACAACGGAGTCACCTAGTGCAG”, 22900 fluorescence intensity (a.u.). Under “TTAATTATTTTGCTGACATGATTTGTTTTCATTTCGTTGACGGAGTCACCTAGTGCAG” stands 24100 fluorescence intensity (a.u.); under “AATGACTGATTAATTAGGCTTAATAAATTCATCTCGCAGTCGGAGTCACCTAGTGCAG”, 59600 fluorescence intensity (a.u.). With “TTTAATCTTTAATATTGATTTTGCCACCAACTAAAACGGCCGGAGTCACCTAGTGCAG”, the binding signal is 4660 fluorescence intensity (a.u.).

On to “CTAATGAGCCTAATTAATCCATGATTAGCCTATGTGATGCCGGAGTCACCTAGTGCAG”, for which the binding signal is 43000 fluorescence intensity (a.u.). Under “ACAATTAACTAATAATAATTAGTGATTACTTATCTTGATTCGGAGTCACCTAGTGCAG” stands 45300 fluorescence intensity (a.u.); under “GTTAATTAATTAGTTAGTACTAGCAAACATTGGCTAAAGTCGGAGTCACCTAGTGCAG”, 55900 fluorescence intensity (a.u.); under “TTTTAGGTTAATTACTTCTATTGGTCAACTCAATATGCAGCGGAGTCACCTAGTGCAG”, 5660 fluorescence intensity (a.u.). For “TGATTTGATTTTCAGTTTTGCACCATGCGATCGATCGAGACGGAGTCACCTAGTGCAG”, the binding signal is 4320 fluorescence intensity (a.u.). With “AAGATAAAATGTATGATTGTATGCCTAATTTGAATAGTGGCGGAGTCACCTAGTGCAG” the figure was 15900 fluorescence intensity (a.u.); with “AATAATGATAACTGATAAGGGTTTGTTTAGTCTGGATGAACGGAGTCACCTAGTGCAG”, 18800 fluorescence intensity (a.u.). For the sequence “GGAGAGCAATCAAGCGAAATTGACACGTGTCACGGCAGTGCGGAGTCACCTAGTGCAG”, the binding signal was 30300 fluorescence intensity (a.u.). With “ATTAATTAGCTCTAGATTAAGCTAATTGCCATCAATGGCTCGGAGTCACCTAGTGCAG” the figure was 46400 fluorescence intensity (a.u.); with “TAAATTGAATGGTTTTGTAAGTTGAGGGACGTCATATATCCGGAGTCACCTAGTGCAG”, 21500 fluorescence intensity (a.u.); with “TAACGGATTGATACATCTGGTTACAAATGTGCACTACATACGGAGTCACCTAGTGCAG”, 3880 fluorescence intensity (a.u.). Under “GTTTAGGACCTTTGATTTGTTGGTGACAGAACCCAAGGCGCGGAGTCACCTAGTGCAG” stands 6360 fluorescence intensity (a.u.); under “CTCCCAATATAATTATTTTCTATTTTCACAAACTCAGATACGGAGTCACCTAGTGCAG”, 5940 fluorescence intensity (a.u.); under “TCAATAAATCATAAAACAAATTTATTAAGCCTAATTAATCCGGAGTCACCTAGTGCAG”, 14000 fluorescence intensity (a.u.).

Take “ACTGATGAAATATCAAAGTGATTGTCAGACAAAGCGCCATCGGAGTCACCTAGTGCAG”: the binding signal is 25800 fluorescence intensity (a.u.). In the case of “AATTGATTAAGATGATGATGAAAGATAATACAGCTCGATCCGGAGTCACCTAGTGCAG”, the binding signal is 27100 fluorescence intensity (a.u.).

Take “TCTGGGTGATTTGTTGCAAAAGAATATTTTAATTCACTGCCGGAGTCACCTAGTGCAG”: the binding signal was 14000 fluorescence intensity (a.u.). With “TTAAATTTAAATTTAAATTTAATTTTGAGATTTCTTTTCACGGAGTCACCTAGTGCAG”, the binding signal is 55700 fluorescence intensity (a.u.). With “TGATAAATTTGATGTTTATATGTTAAATTATAGTAGTTTGCGGAGTCACCTAGTGCAG” the figure was 17600 fluorescence intensity (a.u.).

As for “GCGGATTAATTACTACTGGGCTGGCATTCTGATCACTTTGCGGAGTCACCTAGTGCAG”, the binding signal was 25400 fluorescence intensity (a.u.). With “CAATTGTCCGGATTGAGATATGACTGAAGCGGATGCTGGACGGAGTCACCTAGTGCAG” the figure was 3220 fluorescence intensity (a.u.); with “TACGGCTAATTATGGACTAATTAGACTCAAAAGATTCATGCGGAGTCACCTAGTGCAG”, 53800 fluorescence intensity (a.u.); with “AAATTAAATTATACTCAATACACAAGTTTGAATCTGATTCCGGAGTCACCTAGTGCAG”, 11400 fluorescence intensity (a.u.). With “AGTGATTAGATTAGTGAACTGATTAACATTTCTTGTGTTCCGGAGTCACCTAGTGCAG” the figure was 64700 fluorescence intensity (a.u.); with “TTCGTGCCTTTTGTTTGATAATTTCTTCATGCTATCTTTTCGGAGTCACCTAGTGCAG”, 3660 fluorescence intensity (a.u.). With “TCTCTGTGATTGAAACCTTGTCTCTGAAATGCTTGAGGGCCGGAGTCACCTAGTGCAG” the figure was 55400 fluorescence intensity (a.u.).

As to “AAACTGTTTTAATAATAGATAGATAGATAGATAGATAGATCGGAGTCACCTAGTGCAG”, the binding signal is 18200 fluorescence intensity (a.u.).

As for “AAGGCACGTTGATTGGACTAGTAGTACTACTACGTAGTAGCGGAGTCACCTAGTGCAG”, the binding signal is 18400 fluorescence intensity (a.u.). Under “ACTTAATTAACTTGGTTCTTCCTTTAATTTCTAGCTATATCGGAGTCACCTAGTGCAG” stands 50100 fluorescence intensity (a.u.).

“TATATTTATTATTTGCAGTTAATTATGTTACAAATAATAACGGAGTCACCTAGTGCAG”: the binding signal is 4460 fluorescence intensity (a.u.). With “TGCTGATTGGTATGCATAGAGTATGTATGGAAACCTTGTGCGGAGTCACCTAGTGCAG” the figure was 56600 fluorescence intensity (a.u.).
